{"source": "the supplement of paper PMC10849652", "note": "Targets with a hit are over-represented here; the source holds about 7,900 in all. About 0.6% of all pairs of compound and target were hits. Unmarked numbers belong to inactive results.", "data": [{"compound": "CON(C)C(=O)N1N=C(c2cc(F)ccc2F)S[C@@]1(CCCN)c1ccccc1 [filanesib]", "experiment": "log2 fold change, soluble protein after heating vs DMSO (PISA); higher = thermal stabilisation; K562 cells, 10 uM, 30 min; active = over 0.2 and 3.5 SD of the protein, either way, in both replicates (recomputed)", "outline": "(§1)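 Quantification of soluble protein used TMTpro 16plex LC-MS/MS, with channel sums equalised. Samples were the supernatant after 21,000xg for 90 min of pooled aliquots from K562 cells (2×10^6 cells/mL) treated with 10 μM compound for 30 min, heated for 3 min over 48°C-58°C, and extracted in PBS with 0.5% NP-40 at 4°C. Values, from duplicates, describe thermal stability against control samples on a log2 fold-change scale.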", "values": [{"target": "DYNC1I2 isoform 2 (UniProt Q13409)", "log2 fold change": 0.203}, {"target": "EZH2 isoform 2 (UniProt Q15910)", "log2 fold change": -0.113}, {"target": "EHBP1L1 (UniProt Q8N3D4)", "sequence (Q8N3D4 whole entry, looked up)": "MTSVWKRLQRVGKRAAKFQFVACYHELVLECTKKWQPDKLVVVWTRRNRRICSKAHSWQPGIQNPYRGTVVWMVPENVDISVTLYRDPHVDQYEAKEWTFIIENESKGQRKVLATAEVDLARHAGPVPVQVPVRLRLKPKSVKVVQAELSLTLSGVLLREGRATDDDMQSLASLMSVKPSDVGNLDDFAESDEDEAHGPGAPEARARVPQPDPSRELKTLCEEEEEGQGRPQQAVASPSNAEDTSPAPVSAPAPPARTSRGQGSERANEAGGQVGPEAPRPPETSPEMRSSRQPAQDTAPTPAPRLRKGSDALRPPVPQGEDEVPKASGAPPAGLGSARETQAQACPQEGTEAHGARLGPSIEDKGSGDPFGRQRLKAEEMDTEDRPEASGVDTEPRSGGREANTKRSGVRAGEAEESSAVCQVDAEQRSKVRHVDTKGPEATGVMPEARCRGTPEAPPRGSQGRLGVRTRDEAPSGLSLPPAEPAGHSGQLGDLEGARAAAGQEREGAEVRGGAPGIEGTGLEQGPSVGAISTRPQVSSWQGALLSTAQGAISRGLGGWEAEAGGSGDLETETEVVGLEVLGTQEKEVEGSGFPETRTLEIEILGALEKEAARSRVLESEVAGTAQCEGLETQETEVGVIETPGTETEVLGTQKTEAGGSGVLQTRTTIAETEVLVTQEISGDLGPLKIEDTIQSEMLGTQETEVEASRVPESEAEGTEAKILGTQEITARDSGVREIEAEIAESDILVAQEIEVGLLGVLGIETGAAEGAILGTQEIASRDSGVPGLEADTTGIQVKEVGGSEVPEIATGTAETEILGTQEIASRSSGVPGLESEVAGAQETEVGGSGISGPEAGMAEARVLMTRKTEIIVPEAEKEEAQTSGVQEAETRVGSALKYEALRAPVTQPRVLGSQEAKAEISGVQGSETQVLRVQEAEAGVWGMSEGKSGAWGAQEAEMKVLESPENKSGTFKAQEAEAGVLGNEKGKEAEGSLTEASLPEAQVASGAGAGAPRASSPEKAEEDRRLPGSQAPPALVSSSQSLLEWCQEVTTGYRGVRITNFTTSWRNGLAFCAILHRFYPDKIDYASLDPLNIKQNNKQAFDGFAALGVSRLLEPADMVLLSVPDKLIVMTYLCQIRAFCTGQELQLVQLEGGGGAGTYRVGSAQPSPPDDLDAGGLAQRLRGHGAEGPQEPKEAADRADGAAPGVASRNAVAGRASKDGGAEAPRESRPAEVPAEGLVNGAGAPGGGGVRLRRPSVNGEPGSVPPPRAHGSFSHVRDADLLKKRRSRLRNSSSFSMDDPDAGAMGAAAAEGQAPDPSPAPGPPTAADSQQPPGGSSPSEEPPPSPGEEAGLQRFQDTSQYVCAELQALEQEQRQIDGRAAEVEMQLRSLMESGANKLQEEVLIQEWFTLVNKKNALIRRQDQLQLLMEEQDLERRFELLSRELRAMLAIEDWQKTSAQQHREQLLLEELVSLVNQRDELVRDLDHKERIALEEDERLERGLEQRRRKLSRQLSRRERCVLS", "log2 fold change": 0.147}, {"target": "DDX5 (UniProt P17844)", "log2 fold change": 0.013}, {"target": "FAM177A1 isoform 2 (UniProt Q8N128)", "log2 fold change": -0.145}, {"target": "EXOC4 (UniProt Q96A65)", "log2 fold change": 0.009}, {"target": "E2F4 (UniProt Q16254)", "log2 fold change": -0.034}, {"target": "DNAH10 (UniProt Q8IVF4)", "log2 fold change": -0.187}, {"target": "DSN1 (UniProt Q9H410)", "log2 fold change": 0.048}, {"target": "DNM2 isoform 4 (UniProt P50570)", "sequence (P50570 whole entry, looked up)": "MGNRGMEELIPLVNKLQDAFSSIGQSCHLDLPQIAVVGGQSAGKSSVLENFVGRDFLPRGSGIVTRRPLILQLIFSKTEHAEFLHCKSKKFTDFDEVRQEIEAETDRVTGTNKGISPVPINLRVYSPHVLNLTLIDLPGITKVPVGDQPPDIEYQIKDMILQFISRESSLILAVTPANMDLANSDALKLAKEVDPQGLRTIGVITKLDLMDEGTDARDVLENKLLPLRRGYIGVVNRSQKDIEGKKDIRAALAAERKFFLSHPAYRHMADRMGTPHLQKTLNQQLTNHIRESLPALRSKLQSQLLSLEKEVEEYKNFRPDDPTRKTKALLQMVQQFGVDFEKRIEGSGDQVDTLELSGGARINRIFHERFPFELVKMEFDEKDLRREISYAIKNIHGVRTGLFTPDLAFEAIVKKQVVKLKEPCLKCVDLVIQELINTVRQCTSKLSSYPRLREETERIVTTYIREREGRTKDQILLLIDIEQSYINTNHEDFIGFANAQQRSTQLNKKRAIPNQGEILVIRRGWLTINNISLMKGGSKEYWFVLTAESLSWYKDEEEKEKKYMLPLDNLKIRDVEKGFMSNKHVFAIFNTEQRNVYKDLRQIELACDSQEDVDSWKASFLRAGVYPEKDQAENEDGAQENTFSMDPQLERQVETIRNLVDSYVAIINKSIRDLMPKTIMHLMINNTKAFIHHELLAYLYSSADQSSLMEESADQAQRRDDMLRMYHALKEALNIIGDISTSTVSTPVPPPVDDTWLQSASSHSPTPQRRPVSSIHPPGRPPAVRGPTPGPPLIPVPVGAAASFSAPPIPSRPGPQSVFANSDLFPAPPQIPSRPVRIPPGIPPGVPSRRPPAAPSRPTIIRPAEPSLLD", "log2 fold change": 0.021}, {"target": "CWF19L2 (UniProt Q2TBE0)", "log2 fold change": 0.225}, {"target": "DDOST (UniProt P39656)", "sequence (P39656 whole entry, looked up)": "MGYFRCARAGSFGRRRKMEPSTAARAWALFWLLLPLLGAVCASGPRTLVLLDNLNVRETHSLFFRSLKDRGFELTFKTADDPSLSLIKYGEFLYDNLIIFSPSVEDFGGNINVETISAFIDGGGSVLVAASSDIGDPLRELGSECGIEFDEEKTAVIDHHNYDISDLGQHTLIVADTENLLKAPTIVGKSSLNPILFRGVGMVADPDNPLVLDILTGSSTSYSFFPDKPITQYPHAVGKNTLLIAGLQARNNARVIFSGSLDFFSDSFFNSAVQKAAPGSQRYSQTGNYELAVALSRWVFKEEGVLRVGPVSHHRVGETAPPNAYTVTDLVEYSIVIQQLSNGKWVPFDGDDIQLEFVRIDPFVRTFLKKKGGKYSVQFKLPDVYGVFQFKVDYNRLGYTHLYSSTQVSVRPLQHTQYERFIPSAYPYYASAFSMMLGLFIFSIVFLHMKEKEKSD", "log2 fold change": -0.009}, {"target": "CTSS (UniProt P25774)", "log2 fold change": 0.051}, {"target": "DUS3L (UniProt Q96G46)", "sequence (Q96G46 whole entry, looked up)": "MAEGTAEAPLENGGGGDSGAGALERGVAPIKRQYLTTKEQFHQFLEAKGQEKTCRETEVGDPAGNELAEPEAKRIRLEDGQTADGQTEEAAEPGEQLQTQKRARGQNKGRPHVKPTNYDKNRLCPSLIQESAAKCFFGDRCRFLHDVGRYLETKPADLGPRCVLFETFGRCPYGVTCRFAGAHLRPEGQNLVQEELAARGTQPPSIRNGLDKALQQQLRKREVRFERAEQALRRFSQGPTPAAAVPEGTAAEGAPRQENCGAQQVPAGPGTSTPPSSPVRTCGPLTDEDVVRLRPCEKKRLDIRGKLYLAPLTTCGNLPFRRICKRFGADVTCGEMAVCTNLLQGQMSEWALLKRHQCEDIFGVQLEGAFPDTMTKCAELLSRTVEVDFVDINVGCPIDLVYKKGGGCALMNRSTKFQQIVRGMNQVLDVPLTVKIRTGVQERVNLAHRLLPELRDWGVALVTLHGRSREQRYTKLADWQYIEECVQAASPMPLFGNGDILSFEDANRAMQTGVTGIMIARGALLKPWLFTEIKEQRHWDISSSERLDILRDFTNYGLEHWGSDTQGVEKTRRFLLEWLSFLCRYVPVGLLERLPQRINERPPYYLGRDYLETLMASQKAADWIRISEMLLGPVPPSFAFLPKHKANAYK", "log2 fold change": 0.018}, {"target": "EFL1 (UniProt Q7Z2Z2)", "sequence (Q7Z2Z2 whole entry, looked up)": "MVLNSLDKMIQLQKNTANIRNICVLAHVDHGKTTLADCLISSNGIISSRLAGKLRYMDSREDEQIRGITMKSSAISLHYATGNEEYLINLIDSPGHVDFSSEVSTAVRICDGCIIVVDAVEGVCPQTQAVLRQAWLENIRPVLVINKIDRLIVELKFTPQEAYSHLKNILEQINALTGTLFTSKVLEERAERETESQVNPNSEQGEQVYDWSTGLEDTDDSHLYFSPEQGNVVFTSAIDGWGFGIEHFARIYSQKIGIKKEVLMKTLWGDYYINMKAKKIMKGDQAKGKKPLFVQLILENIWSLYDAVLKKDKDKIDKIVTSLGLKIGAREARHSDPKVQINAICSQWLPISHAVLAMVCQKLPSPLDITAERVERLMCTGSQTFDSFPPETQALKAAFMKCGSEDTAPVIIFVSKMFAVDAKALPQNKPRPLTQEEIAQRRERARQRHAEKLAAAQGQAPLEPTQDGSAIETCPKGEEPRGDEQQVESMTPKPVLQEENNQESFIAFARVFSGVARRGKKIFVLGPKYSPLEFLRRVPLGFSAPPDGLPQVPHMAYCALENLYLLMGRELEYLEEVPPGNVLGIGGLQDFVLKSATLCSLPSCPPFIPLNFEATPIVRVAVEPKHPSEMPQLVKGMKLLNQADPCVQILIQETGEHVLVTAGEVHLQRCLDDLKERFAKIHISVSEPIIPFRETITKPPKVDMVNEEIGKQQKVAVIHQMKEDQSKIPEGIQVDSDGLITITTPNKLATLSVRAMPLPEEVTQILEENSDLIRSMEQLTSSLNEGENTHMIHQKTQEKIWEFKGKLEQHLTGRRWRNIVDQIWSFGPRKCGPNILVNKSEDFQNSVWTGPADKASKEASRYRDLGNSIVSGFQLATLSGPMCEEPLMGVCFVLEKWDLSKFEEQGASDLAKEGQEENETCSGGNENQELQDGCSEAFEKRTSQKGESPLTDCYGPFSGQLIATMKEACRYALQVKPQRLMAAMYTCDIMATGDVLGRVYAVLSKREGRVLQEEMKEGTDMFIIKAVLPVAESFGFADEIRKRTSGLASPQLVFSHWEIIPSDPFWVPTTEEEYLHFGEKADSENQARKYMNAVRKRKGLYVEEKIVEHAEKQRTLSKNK", "log2 fold change": -0.069}, {"target": "EEF1A1 (UniProt P68104)", "log2 fold change": -0.119}, {"target": "FAM207A (UniProt Q9NSI2)", "log2 fold change": 0.238}, {"target": "DPP8 (UniProt Q6V1X1)", "log2 fold change": 0.048}, {"target": "DDX27 (UniProt Q96GQ7)", "log2 fold change": 0.278}, {"target": "DBT (UniProt P11182)", "log2 fold change": 0.012}, {"target": "FAM241A (UniProt Q8N8J7)", "log2 fold change": "-0.828 (active)"}, {"target": "CYB561A3 isoform 2 (UniProt Q8NBI2)", "sequence (Q8NBI2 whole entry, looked up)": "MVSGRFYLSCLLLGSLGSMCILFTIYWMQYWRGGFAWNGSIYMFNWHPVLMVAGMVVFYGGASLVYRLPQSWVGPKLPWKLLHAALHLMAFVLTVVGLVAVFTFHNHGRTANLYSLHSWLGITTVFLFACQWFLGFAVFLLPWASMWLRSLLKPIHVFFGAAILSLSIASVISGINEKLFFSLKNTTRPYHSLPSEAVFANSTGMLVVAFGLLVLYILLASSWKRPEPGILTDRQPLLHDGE", "log2 fold change": -0.073}, {"target": "FAM193B (UniProt Q96PV7)", "log2 fold change": 0.379}, {"target": "FAM117A (UniProt Q9C073)", "log2 fold change": -0.025}, {"target": "EHD2 (UniProt Q9NZN4)", "log2 fold change": -0.013}, {"target": "DAXX (UniProt Q9UER7)", "log2 fold change": 0.008}, {"target": "DHRS13 (UniProt Q6UX07)", "log2 fold change": 0.298}, {"target": "CTNNB1 (UniProt P35222)", "log2 fold change": 0.174}, {"target": "DOCK8 (UniProt Q8NF50)", "log2 fold change": 0.464}, {"target": "EIF4G3 isoform 3 (UniProt O43432)", "log2 fold change": 0.063}, {"target": "DCP2 (UniProt Q8IU60)", "log2 fold change": 0.121}, {"target": "EIF2AK1 (UniProt Q9BQI3)", "log2 fold change": 0.014}, {"target": "FAF2 (UniProt Q96CS3)", "log2 fold change": -0.022}, {"target": "ELF1 (UniProt P32519)", "log2 fold change": 0.028}, {"target": "DNAJC24 (UniProt Q6P3W2)", "sequence (Q6P3W2 whole entry, looked up)": "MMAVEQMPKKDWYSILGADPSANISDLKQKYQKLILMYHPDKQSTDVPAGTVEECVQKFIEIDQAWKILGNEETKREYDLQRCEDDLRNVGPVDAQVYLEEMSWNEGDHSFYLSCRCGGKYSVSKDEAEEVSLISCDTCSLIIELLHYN", "log2 fold change": 0.199}, {"target": "EXOSC10 (UniProt Q01780)", "log2 fold change": 0.136}, {"target": "DNAH5 (UniProt Q8TE73)", "log2 fold change": -0.061}, {"target": "FAM118B (UniProt Q9BPY3)", "log2 fold change": -0.196}, {"target": "ELAC1 (UniProt Q9H777)", "log2 fold change": 0.083}, {"target": "EIF4E2 (UniProt O60573)", "log2 fold change": -0.089}]}, {"compound": "CO[C@H]1C[C@@H]2CC[C@@H](C)[C@@](O)(O2)C(=O)C(=O)N2CCCC[C@H]2C(=O)O[C@H]([C@H](C)C[C@@H]2CC[C@H](n3cnnn3)[C@H](OC)C2)CC(=O)[C@H](C)/C=C(\\C)[C@@H](O)[C@@H](OC)C(=O)[C@H](C)C[C@H](C)/C=C/C=C/C=C/1C [zotarolimus]", "experiment": "log2 fold change, soluble protein after heating vs DMSO (PISA); higher = thermal stabilisation; K562 cells, 10 uM, 30 min; active = over 0.2 and 3.5 SD of the protein, either way, in both replicates (recomputed)", "outline": "as §1", "values": [{"target": "DYNC1I2 isoform 2 (UniProt Q13409)", "log2 fold change": -0.085}, {"target": "EZH2 isoform 2 (UniProt Q15910)", "log2 fold change": -0.073}, {"target": "EHBP1L1 (UniProt Q8N3D4)", "log2 fold change": 0.065}, {"target": "DDX5 (UniProt P17844)", "log2 fold change": 0.062}, {"target": "FAM177A1 isoform 2 (UniProt Q8N128)", "log2 fold change": -0.041}, {"target": "EXOC4 (UniProt Q96A65)", "log2 fold change": 0.065}, {"target": "E2F4 (UniProt Q16254)", "log2 fold change": 0.042}, {"target": "DNAH10 (UniProt Q8IVF4)", "log2 fold change": -0.046}, {"target": "DSN1 (UniProt Q9H410)", "log2 fold change": 0.114}, {"target": "DNM2 isoform 4 (UniProt P50570)", "log2 fold change": 0.273}, {"target": "CWF19L2 (UniProt Q2TBE0)", "log2 fold change": -0.025}, {"target": "DDOST (UniProt P39656)", "log2 fold change": 0.036}, {"target": "CTSS (UniProt P25774)", "log2 fold change": -0.081}, {"target": "DUS3L (UniProt Q96G46)", "log2 fold change": 0.001}, {"target": "EFL1 (UniProt Q7Z2Z2)", "log2 fold change": 0.022}, {"target": "EEF1A1 (UniProt P68104)", "log2 fold change": 0.182}, {"target": "DPP8 (UniProt Q6V1X1)", "log2 fold change": 0.028}, {"target": "DDX27 (UniProt Q96GQ7)", "log2 fold change": 0.071}, {"target": "DBT (UniProt P11182)", "log2 fold change": 0.007}, {"target": "FAM241A (UniProt Q8N8J7)", "log2 fold change": -0.045}, {"target": "CYB561A3 isoform 2 (UniProt Q8NBI2)", "log2 fold change": 0.011}, {"target": "FAM193B (UniProt Q96PV7)", "log2 fold change": -0.077}, {"target": "FAM117A (UniProt Q9C073)", "log2 fold change": 0.008}, {"target": "EHD2 (UniProt Q9NZN4)", "log2 fold change": 0.007}, {"target": "DAXX (UniProt Q9UER7)", "log2 fold change": 0.055}, {"target": "DHRS13 (UniProt Q6UX07)", "log2 fold change": 0.271}, {"target": "CTNNB1 (UniProt P35222)", "log2 fold change": 0.029}, {"target": "DOCK8 (UniProt Q8NF50)", "log2 fold change": 0.083}, {"target": "EIF4G3 isoform 3 (UniProt O43432)", "log2 fold change": 0.002}, {"target": "DCP2 (UniProt Q8IU60)", "log2 fold change": -0.037}, {"target": "EIF2AK1 (UniProt Q9BQI3)", "log2 fold change": -0.057}, {"target": "FAF2 (UniProt Q96CS3)", "log2 fold change": 0.035}, {"target": "ELF1 (UniProt P32519)", "log2 fold change": -0.019}, {"target": "DNAJC24 (UniProt Q6P3W2)", "log2 fold change": 0.004}, {"target": "EXOSC10 (UniProt Q01780)", "log2 fold change": 0.115}, {"target": "DNAH5 (UniProt Q8TE73)", "log2 fold change": 0.024}, {"target": "FAM118B (UniProt Q9BPY3)", "log2 fold change": 0.011}, {"target": "ELAC1 (UniProt Q9H777)", "log2 fold change": -0.06}, {"target": "EIF4E2 (UniProt O60573)", "log2 fold change": 0.058}]}]}
